Source: PubChem BioAssay (National Center for Advancing Translational Sciences (NCATS))
ELG1 repair inh: qHTS screen for small molecules that inhibit ELG1-dependent DNA repair in human embryonic kidney (HEK293T) cells expressing luciferase-tagged ELG1. HEK293T ELG1-luciferase reporter, luminescence, 16 h; DNA damage induced by 5-fluorouridine. Potency, µM (doses to about 46.1 µM), without a hit: top-dose activity change, negative = inhibition, most hits filed as inhibitors. actives 2.3% (n = 330,000). AID 504467, 2011; note: nearly all actives have a fitted effect of over 55% in size
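In this reporter screen, reduction of luminescence relative to DMSO vehicle indicated activity. Compounds and 5-fluorouridine were added together to 2,000 cells per well, incubated for 16 hr at 37 °C, then developed with ONE-Glo.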
VP16 counter: VP16 counterscreen qHTS for inhibitors of ROR gamma transcriptional activity | AID 2546, 2010 | Drosophila S2 Gal4-VP16 UAS-luciferase, luminescence, 20 h | Potency, µM (highest dose often 53.6 µM), for inactives: at the top dose activity, negative = inhibition, usual class: inhibitors | actives 3.5% (n = 310,000);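 note: Gal4-VP16 expression switched on by copper sulfate through the metallothionein promoter; nearly all actives have a fitted effect of over 50% in size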
DT40 TDP1 no CPT: qHTS for Inhibitors of human tyrosyl-DNA phosphodiesterase 1 (TDP1): qHTS in cells in absence of CPT; AID 686978, 2013; DT40 Tdp1-/- hTDP1 cells, no CPT, ATP luminescence, 48 h; actives 15% (n = 420,000); Potency, µM (series often up to 46.2 µM), without a hit: at the top dose activity change, negative = growth inhibition, actives largely listed as inhibitors; note: nearly all actives have a fitted effect of over 55% in size
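Cells were dispensed at 400 per well, compounds added by pin tool, plates incubated ≥48 hr at 37 °C, then CellTiter-Glo added for 30 min at room temperature before luminescence reading. Line: DT40 Tdp1-/- complemented with hTDP1; camptothecin omitted.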
ALOX12 inh: Primary qHTS assay for inhibitors of human arachidonate 12S-lipoxygenase (ALOX12): Round 2; actives 1.1% (n = 580,000); AID 1671190, 2021; purified 12hLO, xylenol orange hydroperoxide absorbance; Potency, µM (series often up to 108 µM), for inactives: top-dose activity change, negative = inhibition, usual class: inhibitors
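Purified human 12hLO (150 nM final) in 25 mM Hepes, 0.01% Triton X-100, pH 7.0 was preincubated 15 min at room temperature with compound. Then 40 uM arachidonic acid was added, 30 min. Hydroperoxide was read by Fe-XO absorbance ratio 573/405 nm.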
RORg inh: qHTS for inhibitors of ROR gamma transcriptional activity | Drosophila S2 Gal4-RORgamma UAS-luciferase reporter, 20 h | Potency, µM (top dose mostly 53.6 µM), inactives show at the highest dose activity change, negative = inhibition, actives largely listed as inhibitors | actives 5.4% (n = 310,000) | AID 2551, 2010; note: nearly all actives have a fitted effect of over 60% in size
Target sequence (P51450 whole entry, looked up, the tested form may be a part): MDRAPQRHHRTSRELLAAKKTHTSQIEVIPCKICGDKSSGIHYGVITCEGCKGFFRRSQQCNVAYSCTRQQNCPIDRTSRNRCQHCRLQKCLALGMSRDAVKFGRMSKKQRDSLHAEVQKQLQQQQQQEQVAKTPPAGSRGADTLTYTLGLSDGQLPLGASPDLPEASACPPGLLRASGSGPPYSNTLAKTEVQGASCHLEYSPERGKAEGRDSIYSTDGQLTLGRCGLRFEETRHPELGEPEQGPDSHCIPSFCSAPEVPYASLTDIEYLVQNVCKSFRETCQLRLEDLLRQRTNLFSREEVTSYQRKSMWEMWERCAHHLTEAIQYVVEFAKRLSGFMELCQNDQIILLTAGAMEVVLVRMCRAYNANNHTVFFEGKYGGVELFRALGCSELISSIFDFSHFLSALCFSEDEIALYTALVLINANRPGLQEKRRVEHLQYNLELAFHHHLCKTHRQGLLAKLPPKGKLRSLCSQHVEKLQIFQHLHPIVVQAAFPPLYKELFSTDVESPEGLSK
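ROR gamma transcriptional activity was tracked as Gal4-UAS luciferase output in stably transfected Drosophila Schneider cells, with compound added 1 hr before 700 uM copper sulfate induction and a 20 hr ambient-temperature incubation.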
TDP1 cell CPT: qHTS for Inhibitors of human tyrosyl-DNA phosphodiesterase 1 (TDP1): qHTS in cells in presence of CPT. chicken DT40 Tdp1-/-;hTDP1 cells + 20 nM CPT, ATP luminescence, 48 h. Potency, µM (doses to about 46.2 µM), without a hit: at the highest dose activity change, negative = growth inhibition, most hits filed as inhibitors. actives 12% (n = 420,000). AID 686979, 2013; note: nearly all actives have a fitted effect of over 55% in size
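Chicken DT40 Tdp1-/- cells complemented with human TDP1, 400 cells/well, exposed to compounds plus 20 nM camptothecin for at least 48 h at 37 C; viability read as ATP content by CellTiter-Glo luminescence.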
An asterisk follows results filed as active; u = inconclusive; x = not tested or not shown; ! = a repeat was not active; [ ] = remark or other dose. Most compounds without a hit are left out; they make up all but 15% or so of the library. Calls come from the whole dose curve; as a rule, active = well fitted curve in the direction sought with a large enough effect; inconclusive = small, poorly fitted or top-dose-only effect, or another doubt; inactive = no such curve, though single readings can be large; an effect the other way counts as inactive or inconclusive. % is set by controls: 0 for no effect and ±100 for the full control effect; potency is the fitted concentration of half-maximal effect.

SMILES	ELG1 repair inh	VP16 counter	DT40 TDP1 no CPT	ALOX12 inh	RORg inh	TDP1 cell CPT
CCCCCCn1c(=O)n2n(c1=O)[C@@H]1CN(S(=O)(=O)c3ccc(C)cc3)C[C@]1(O)[C@@H](OC(=O)Nc1cccs1)C2	x	x	26µM*	0%	x	23µM*
Cc1cc2c(-c3cccc(OC(C)C)c3)nc(-c3c(C)noc3C)cc2[nH]1	x	x	x	3%[176 µM]	x	x
COc1ccc(CSc2ccc(-c3nc4ccccn4c3NCc3ccccc3)cc2OC)cc1	u	x	8.2µM*	-13%	x	9.2µM*
O=S(=O)(c1ccc(F)cc1)N1CCN(C23CC4CC(CC(C4)C2)C3)CC1	x	x	x	27%	x	x
CCC(C)NC(=O)c1ccc2nc(CCc3ccccc3)oc2c1 (stereo not drawn)	x	x	23µM*	-14%	x	u
COc1ccc(CN2CCCCCNC(=O)[C@@H]3CCC[C@@H]32)cc1Cn1ccnc1	x	x	x	319%	x	x
CCCNC(=O)c1ccc(N2CCC3(CC2)CC(c2ccccc2)=NO3)c([N+](=O)[O-])c1	u	u	u	7%	15%	21µM*
O=C1Nc2ccc(-c3ccccc3F)cc2C(=O)N2CCN(C(=O)c3cccnc3)C[C@H]12	x	x	x	26%[176 µM]	x	x
CC1CCC(C(C)C)C(OC(=O)COC(=O)c2ccc(N)cc2)C1 (stereo not drawn)	-2%	16µM*	u	-11%	32%	u
Cc1ccc(N2CCN(C(=S)Nc3ccccc3C)CC2)cc1	u	u	0%	19%	10µM*	6%
Cc1cccc(NC(=O)C2(C)CCCCC(=O)N2)c1 (stereo not drawn)	x	x	x	26%	x	x
Nc1nc(CN2CCN(C(=O)c3cc(F)cc(F)c3)CC2)nc2ccccc12	x	x	x	78%	x	x
O=C(NCC1CCCO1)c1ccc2c(c1)N(Cc1ccccc1)C(=O)CS2=O (stereo not drawn)	u	0%	u	-2%[57.4 µM]	27%	15µM*
c1cncc(CNc2ncnc3ccc(-c4ccoc4)cc23)c1	u	1%	u	-1%	22%	10µM*
O=C(Nc1ccc2c(c1)OCCO2)c1ccccc1Cl	x	x	-23%	14%	x	-6%
CC[C@H]1C(c2cccc(C)c2)=NN(c2ccccc2)[C@@H]1CO	x	-13%	x	x	21%	x
Cc1ccc(-c2nc(CS(=O)CC(=O)N3CCN(c4ccc(F)cc4)CC3)c(C)o2)cc1 (stereo not drawn)	-16%	1%	15µM*	-5%	27%	u
Cc1ccc(C(=O)N/C(=C/c2ccc(Cl)cc2)C(=O)NCC2CCCO2)cc1 (stereo not drawn)	8%	13%	u	-9%	17%	-14%
Oc1cccc(NC(=S)N=Nc2c(O)[nH]c3ccccc23)c1	u	-3%	13µM*	u	15%	u
CCN(CCO)c1ccc(NC(=S)Nc2cccc(S(=O)(=O)N(C)C)c2)cc1	u	13%	u	-17%	-21%	-13%
O=C(CCCn1c2ccccc2c(=O)c2ccccc21)Nc1cccc(Cl)c1	x	x	16µM*	u	x	u
CC(=O)NCCNc1nc2c(-c3ccc(C)cc3)nnn2c2ccccc12	x	x	-18%	2%	x	-5%
Fc1ccc(NC(=S)N2CCN(c3cccc(C(F)(F)F)c3)CC2)cc1	-17%	u	13µM*	u	u	21µM*
CCc1nnc(NC(=O)c2ccc(S(=O)(=O)N(CCOC)CCOC)cc2)s1	u	16%	-5%	1%	1%	-5%
CCOc1cc(/C=C/C(=O)O)ccc1OCCO	0%	6%	18µM*	-9%	0%	13µM*
SMILES	ELG1 repair inh	VP16 counter	DT40 TDP1 no CPT	ALOX12 inh	RORg inh	TDP1 cell CPT
Cc1ccccc1OCC(O)CN1CCN(CC(O)COc2ccccc2C)C(C)C1 (stereo not drawn)	-16%	-5%	16µM*	-7%	-2%	u
CN(C)/C=C/C(=O)/C=C/c1ccc(Cl)cc1	u	-4%	u	u	22%	-2%
CCC(C)NC(=O)c1cc(-c2cccs2)nc2ccccc12 (stereo not drawn)	u	4%	u	u	13%	27%
CCCNC(=O)C1(C)CCCN(C(=O)c2ccccc2OC(F)(F)F)C1 (stereo not drawn)	x	x	-17%	-19%	x	11%
COc1ccc(-n2nc3c(N4CCC(C(=O)N5CCCCCC5)CC4)nnc(C)c3c2C)cc1	1%	-13%	u	4%	-23%	u
CC(C)(C)n1nc(-c2ccc(Cl)cc2)c2c(N)ncnc21	11%	-1%	18µM*!	10%	-21%	8.2µM*!
CC1CC(C)(C)NC(=S)N1CCCC(=O)Nc1ccc(Br)cc1 (stereo not drawn)	-7%	u	u	u	4µM*	u
O=C(NCc1ccc(F)cc1)c1cccc2c1C(=O)c1ccc(Cl)cc1S2(=O)=O	13%	x	x	-15%	x	x
CC1CCC(c2nnc(-c3ccccc3Cl)o2)CC1 (stereo not drawn)	x	x	x	0%	x	x
C[C@@H]1CN([C@@H](C)CO)C(=O)CCCn2nncc2CO[C@H]1CN(C)Cc1ccc(-c2ccccc2)cc1	x	x	16µM*	-26%	x	0%
Cn1c(=O)c(-c2ccc(F)cc2)nc2cncnc21	x	-2%	-9%	0%	0%	5%
O=C([C@@H]1C[C@H](F)CN1S(=O)(=O)c1ccc(F)cc1)N1CCc2ccccc2C1	x	x	x	-4%	x	x
CNC(=O)[C@@H]1C[C@H](Oc2ccccc2)CN1C(=O)Cn1nc(C(F)(F)F)cc1C	x	x	x	33%	x	x
O=C(CCS(=O)(=O)Cc1ccccc1)Nc1cc(C(F)(F)F)ccc1Cl	x	x	x	3%	x	x
COC(=O)c1ccccc1NC(=O)Cn1cnc2cc(C)c(C)cc21	u	-5%	23µM*	13%	-30%	15µM*
COc1ccc(S(=O)(=O)N2CC=C(c3ccccc3)CC2)cc1OC	x	x	23µM*	3%	x	u
CCC(=O)Nc1sc(Cc2ccccc2)c(C)c1C(N)=O	-26%	8%	u	-24%	u	16µM*
O=C(NCc1ccco1)c1cnn2c(C(F)F)cc(-c3ccccc3)nc12	u	5%	-26%	-9%	-19%	-29%
COc1ccc(NC(=O)N2C[C@@H](F)C[C@H]2C(=O)N2CCCCC2)c(OC)c1	x	x	x	17%	x	x
COc1cccc(-c2ccc(SCC(=O)NC3CCCC3)nn2)c1	3%	9%	-9%	475%	2%	-10%
